Compound activity (PubChem)
pCIP destab: compounds decreasing mouse p/CIP protein stability; F442A p/CIP-EGFP cells, EGFP fluorescence, 16 h; decrease of EGFP signal, % at 10 µM; 290,000 compounds, 0.01% hits;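 active means EGFP signal decrease of at least 30% at 10 µM or well 3 SD below plate mean, unless failing retest; inactive means the rest, including hits failing retest or dose response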
H9c2 protect: modulators protecting cardiomyocytes from myocardial damage | H9c2 cardiomyocytes, H2O2 injury protection, ATPLite, 2 h | 360,000 compounds, 0.63% hits | protection from H2O2 cell death, % at 20 µM;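 active means compounds giving at least 50% protection of heart cells from peroxide-induced death in the single-dose screen, raw or plate-pattern-corrected value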;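 further: 0% = DMSO wells with peroxide and 100% = DMSO wells without peroxide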
V-ATPase pH: alters yeast V-ATPase proton transport; 350,000 compounds, 0.37% hits; S. cerevisiae, pHLuorin cytosolic pH fluorescence; response, % at 10 µM; in the data active means response mostly above about 7.3%, no sharp cut-off; inactive means mostly below about 5.4%; further: actives read high
CR mimetic SO: caloric restriction mimetics inhibiting age-related superoxide in yeast; S. cerevisiae aged cells, superoxide DHE fluorescence; stronger effect = lower value; superoxide response (% of plate mean), % at 10 µM; 330,000 compounds, 0.18% hits;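 active means superoxide response under a set limit, about three screen SD below normal, cut at about 65% in these data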;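 further: yeast aged for seven days with compound at 30 °C before DHE staining; 100% = average MFI of all compound-treated wells on the plate with controls excluded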
HSV augment: HSV replication enhancement; HSV replication augmentation in cells, fold increase; maximum fold increase; 220,000 compounds, 0.005% hits; in the data active means maximum fold increase above about 1.5; inconclusive means no clear call, values can overlap the other calls; tested in PC3 cells
MIN6 prolif: induces beta-cell replication in MIN6 cells. MIN6 cells proliferation, ATPlite luminescence, 48 h; cells starved in 0.2% serum; 100% = growth in 10% serum. proliferation, % at 10 µM. 330,000 compounds, 0.29% hits;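 active means compounds whose signal lies at least 3.5 SD above the mean of all wells on their plate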;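 further: 0% = DMSO-treated cells in low-serum medium and 100% = 10% serum control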
Starred values were filed as active, the others as inactive; i = inactive; ? = inconclusive; · = no result shown. A selection: hits, their analogues and other compounds. The true share with any hit is near 1.4%.

SMILES | pCIP destab | H9c2 protect | V-ATPase pH | CR mimetic SO | HSV augment | MIN6 prolif
CN(CC(=O)Nc1ccc(Cl)cc1)C(=O)C1CCCC1 | · | -0.7 | -4.2 | · | · | -3.7
NC(=O)C1CCN(CC(=O)Nc2nc(-c3ccccc3)cs2)CC1 | -8.2 | -3.1 | -0.3 | 99.7 | · | 1.4
CCCn1c(SC(C(=O)Nc2cccc(OC)c2)c2ccccc2)nc2ccccc2c1=O (configuration not stated) | -8.2 | 50.4* | -1.8 | 97.7 | i | -3.0
O=C(CNC(=O)C1COc2ccccc2O1)N/N=C/c1ccc(O)cc1O (configuration not stated) | -7.7 | 62.9* | 0.9 | 98.2 | i | -3.6
CC1CC(=O)Nc2ccccc2N1C(=O)COc1ccccc1C(N)=O (configuration not stated) | · | 34.7 | 1.8 | · | · | ·
Cn1c(=O)n(CCc2ccccc2)c(=O)c2c1nc1n2CCCN1Cc1ccccc1 | 3.5 | 116.5* | 0.4 | 99.5 | i | -4.1
CCCCNc1nc(=S)[nH]c2cc(OC)c(OC)cc12 | -6.0 | 1.7 | 1.6 | 100.2 | i | -1.1
CC(=NCCc1c(C)[nH]c2ccc(OC(F)(F)F)cc12)C1=C(O)CC(c2ccccc2)CC1=O (configuration not stated) | 3.7 | -13.2 | -1.9 | 65.2* | i | -5.2
Cc1c(C#N)c(N)nc2c3c(sc12)NC(=O)CC3c1ccc(Cl)cc1 (configuration not stated) | 6.5 | 50.1* | 0.6 | 88.5 | i | 0.0
COc1ccccc1NC(=O)COc1ccc(C(=O)OCC(=O)NC(C)(C)C)cc1OC | -3.0 | 58.8* | -2.0 | 108.1 | i | 0.9
Cc1c(C2Nc3ccccc3C(=O)N2O)cnn1C (configuration not stated) | -1.8 | 52.3* | -1.9 | 90.9 | i | 0.2
Cc1ccc(-c2nn3c(-c4ccco4)nnc3c3ccccc23)cc1S(=O)(=O)NCC1CCCO1 (configuration not stated) | -4.9 | 54.7* | -0.8 | 123.0 | i | -2.2
CC1=C(C)/C(=N\OS(=O)(=O)c2ccc(C)cc2)C=CC1=O | -1.9 | -22.6 | 10.1* | 98.9 | i | ·
COc1ccc2[nH]c(=O)c(CN(Cc3cccs3)S(=O)(=O)c3c(C)ccc4nsnc34)cc2c1 | -12.5 | 68.8* | -0.2 | 99.5 | i | -4.3
Cc1c(/C=N/NC(=O)c2ccc(O)cc2)c2ccccn2c1C(=O)c1ccc(F)cc1 | -3.4 | 54.2* | -2.0 | 75.7 | i | -6.3
O=S(=O)(O)c1ccc(N=Nc2ccccc2)cc1 | 10.1 | 4.4 | -0.7 | 109.8 | i | -1.1
Cc1nc(SCC(=O)N2CCN(c3ccccc3)CC2)c2oc3ccccc3c2n1 | -10.4 | 74.5* | -2.1 | 118.9 | i | -3.2
C[C@@H]1CN([C@@H](C)CO)C(=O)c2cc(Br)cnc2O[C@@H]1CN(C)C(=O)CN(C)C | · | 4.8 | -2.1 | · | · | ·
C[C@@H]1CN([C@H](C)CO)C(=O)CCCn2cc(nn2)CO[C@H]1CN(C)C(=O)Nc1ccccc1 | · | 2.1 | 3.5 | · | · | ·
CCOC(=O)c1oc2ccccc2c1NC(=O)c1cccc(OC)c1 | -25.1 | 2.5 | -3.4 | 88.3 | i | 1.9
Cc1cc(C(=O)NNC(=O)CCN2CCN(c3ccccc3)CC2)c2ccccc2n1 | 11.7 | 3.5 | 0.6 | 99.2 | i | -1.3
O=C(NCC1(N2CCCCC2)CCCCC1)c1ccc(NS(=O)(=O)c2ccccc2)cc1 | · | -5.0 | -0.5 | 102.4 | · | -1.6
CC[C@]12C(=O)N(C)C[C@H]([C@@H]3C(=O)N(C)C(=O)[C@@H]31)N2C(=O)c1ccccc1 | · | 5.5 | 1.2 | · | · | ·
Cc1onc(-c2ccccc2)c1C(=O)N/N=C/c1c(F)cccc1Cl | 2.4 | -5.5 | 1.3 | 94.7 | · | -4.1
O=C/C(=C\Nc1ccccn1)c1nc2cc(Cl)ccc2o1 | -31.0 | 55.7* | 0.7 | 104.8 | ? | -3.5
SMILES | pCIP destab | H9c2 protect | V-ATPase pH | CR mimetic SO | HSV augment | MIN6 prolif
COc1c(-c2ccccc2)oc2c(ccc3occc32)c1=O | · | 3.1 | -0.6 | 91.0 | · | 4.6
COc1ccc(-c2csc3ncnc(N4CCN(S(=O)(=O)c5ccc(C(C)=O)cc5)CC4)c23)cc1 | · | 16.0 | 17.0* | 84.4 | · | -1.9
Cc1ccc(NCc2nnc(SCC(=O)N3c4ccccc4Sc4ccccc43)o2)c(C)c1 | 6.9 | -13.2 | -2.2 | 103.2 | i | 0.0
O=C(Cn1[nH]c(=O)c2ccccc2c1=O)N1CC=C(c2ccccc2)CC1 | -9.8 | 47.9* | -1.0 | 101.5 | i | 0.4
Cc1ccc(S(=O)(=O)N2CCOCC2)cc1NC(=O)c1cc(-c2ccccn2)nc2ccccc12 | 8.5 | 8.6 | 2.9 | 104.6 | i | 3.3
Cc1ccc(-c2cc(-c3ccco3)c3c(N)c(C(=O)NN)oc3n2)cc1 | -9.7 | 29.8 | -11.3 | 121.5 | ? | -1.5
CN1C[C@@H]2[C@@H]3C(=O)N(C)C(=O)[C@@H]3[C@](C)(C1=O)N2C(=O)c1ccc(C(C)(C)C)cc1 | · | 2.3 | 2.9 | · | · | ·
COc1ccc(/C=N/NC(=O)CC(=O)N/N=C/c2ccc(OC)cc2)cc1 | -1.0 | -3.3 | -1.5 | 80.9 | i | 1.9
CNS(=O)(=O)c1cc2c3c(cccc3c1)C(=O)NC2=O | 0.7 | 57.6* | -1.5 | 92.4 | i | -4.5
COc1ccc(N2C(=O)C(CC(=O)Nc3ccccc3)N(Cc3cccs3)C2=O)cc1 (configuration not stated) | -10.1 | -3.1 | 15.9* | 109.4 | i | -2.8
Cn1c(=O)c2[nH]c(NN=Cc3cccc(Br)c3)nc2n(C)c1=O | · | 50.1* | 3.6 | · | · | ·
COc1ccc(N/N=C(\C=N\O)C(=O)c2ccc(OC)cc2)cc1 | -12.4 | -13.7 | 0.9 | 96.1 | i | -3.0
COc1ccc(-c2csc3ncnc(N4CCN(S(=O)(=O)c5cccc(Br)c5)CC4)c23)cc1 | · | 3.4 | -0.2 | 105.7 | · | -1.2
COc1ccc(-n2c(-c3ccc(Cl)cc3)c[nH]c2=S)cc1 | -3.7 | -7.2 | -2.1 | 113.5 | · | 1.2
CCCNC(=O)COC(=O)c1ccc(OCC(=O)Nc2ccccc2OC)c(OC)c1 | -4.7 | 1.7 | -0.2 | 99.3 | i | -2.6
CC(C)(C)OC(=O)C[C@@H]1C/C=C\C[C@H](CC(=O)N[C@H](CO)Cc2ccccc2)C(=O)N[C@H](Cc2ccccc2)COC1=O | · | 18.6 | 1.9 | 106.1 | · | -1.6
COc1ccc(NC(=S)N(CCCN2CCCC2)Cc2cccn2Cc2ccc(Cl)cc2)cc1Cl | -9.4 | -6.2 | -2.1 | 98.3 | i | -6.2
CC(=O)c1ccccc1NC(=O)CSc1nnc2ccccn12 | -2.4 | · | · | 96.3 | · | -1.5
O=C(Nc1nc(-c2ccccn2)cs1)c1ccc(F)c(S(=O)(=O)N2CCOCC2)c1 | · | 65.1* | 4.0 | 99.5 | · | -6.0
Cc1ccc(C)c(S(=O)(=O)N(C(=O)c2ccncc2)c2ccc(OC(=O)c3ccncc3)cc2)c1 | -1.0 | 53.1* | -2.2 | 92.2 | i | -0.6
COc1ccc(S(=O)(=O)N2CCCCCC2)cc1C(=O)N(C)CC(=O)Nc1cc(C)ccc1C | -12.1 | -1.0 | 6.4 | 122.3 | · | 1.3
COc1ccc(Cl)cc1N1C(=O)c2cccnc2C1=O | -16.4 | -2.5 | 17.9* | 96.7 | · | -3.1
